# For some assays here: Potency and affinity values are given separately.
# How the values were obtained:
# Design in all cases: scale not given: direction of the effect not stated beside the values
# [1] = molecular target: Protein translocase subunit SecA (Escherichia coli (strain K12)) (UniProt P10408); test: Assay to Identify E. coli SecA ATPase Inhibitors; format: functional; conditions: 30 µM
# [2] = molecular target: T1, Ubiquitin-activating enzyme e1, putative (Leishmania donovani (strain BPK282A1)) (UniProt E9BSI1); test: Leishmania donovani Ubiquitin Activating Enzyme (LdE1); format: functional; conditions: 30 µM
# T1 sequence (whole entry): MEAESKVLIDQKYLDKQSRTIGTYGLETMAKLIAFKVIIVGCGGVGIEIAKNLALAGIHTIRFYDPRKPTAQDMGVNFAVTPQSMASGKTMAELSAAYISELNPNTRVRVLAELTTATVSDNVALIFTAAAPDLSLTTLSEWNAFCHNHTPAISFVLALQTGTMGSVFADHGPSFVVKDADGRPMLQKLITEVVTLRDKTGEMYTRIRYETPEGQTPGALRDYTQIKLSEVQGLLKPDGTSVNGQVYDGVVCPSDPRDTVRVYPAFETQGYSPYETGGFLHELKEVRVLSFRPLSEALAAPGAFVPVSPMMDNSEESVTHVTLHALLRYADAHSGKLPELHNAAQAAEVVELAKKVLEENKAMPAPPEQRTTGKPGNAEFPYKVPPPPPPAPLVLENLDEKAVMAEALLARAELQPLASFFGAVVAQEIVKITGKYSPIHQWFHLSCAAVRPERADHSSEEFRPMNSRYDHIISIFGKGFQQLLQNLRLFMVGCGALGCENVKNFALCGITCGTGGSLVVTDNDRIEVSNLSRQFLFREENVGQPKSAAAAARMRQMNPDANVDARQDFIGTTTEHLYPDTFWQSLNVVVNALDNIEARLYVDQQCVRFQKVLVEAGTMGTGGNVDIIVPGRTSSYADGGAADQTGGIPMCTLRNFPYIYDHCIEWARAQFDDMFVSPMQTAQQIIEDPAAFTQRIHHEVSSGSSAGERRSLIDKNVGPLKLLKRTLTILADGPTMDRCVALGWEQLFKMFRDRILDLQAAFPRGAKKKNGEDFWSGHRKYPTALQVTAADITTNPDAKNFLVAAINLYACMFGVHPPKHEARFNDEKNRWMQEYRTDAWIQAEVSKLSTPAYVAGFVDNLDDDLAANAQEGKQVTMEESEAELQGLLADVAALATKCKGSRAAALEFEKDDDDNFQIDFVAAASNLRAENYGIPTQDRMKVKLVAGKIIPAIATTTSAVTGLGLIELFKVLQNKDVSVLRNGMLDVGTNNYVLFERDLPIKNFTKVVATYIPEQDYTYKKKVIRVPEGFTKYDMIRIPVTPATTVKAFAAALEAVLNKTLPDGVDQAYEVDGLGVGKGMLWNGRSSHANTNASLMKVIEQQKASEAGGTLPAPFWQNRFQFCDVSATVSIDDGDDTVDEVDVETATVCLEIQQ
# [3] = molecular target: AMP-activated protein kinase, AMPK (Homo sapiens) (UniProt P54646+O43741+P54619+Q9UGJ0+Q9Y478+Q13131+Q9UGI9); test: AMP-dependent Kinase enzyme assay. An in vitro enzyme assay that detects ADP turnover that is directly proportional to AMPK activity. This uses naive AMPK that is activated during the assay with MK-8722; format: functional; conditions: 30 µM
# [4] = molecular target: Sialic acid-binding Ig-like lectin 9 (Homo sapiens) (UniProt Q9Y336); test: Hs-Siglec9 ALPHAscreen SOP 20170721; conditions: 10 µM
# Sialic acid-binding Ig-like lectin 9 (Homo sapiens), sequence (Q9Y336 whole entry): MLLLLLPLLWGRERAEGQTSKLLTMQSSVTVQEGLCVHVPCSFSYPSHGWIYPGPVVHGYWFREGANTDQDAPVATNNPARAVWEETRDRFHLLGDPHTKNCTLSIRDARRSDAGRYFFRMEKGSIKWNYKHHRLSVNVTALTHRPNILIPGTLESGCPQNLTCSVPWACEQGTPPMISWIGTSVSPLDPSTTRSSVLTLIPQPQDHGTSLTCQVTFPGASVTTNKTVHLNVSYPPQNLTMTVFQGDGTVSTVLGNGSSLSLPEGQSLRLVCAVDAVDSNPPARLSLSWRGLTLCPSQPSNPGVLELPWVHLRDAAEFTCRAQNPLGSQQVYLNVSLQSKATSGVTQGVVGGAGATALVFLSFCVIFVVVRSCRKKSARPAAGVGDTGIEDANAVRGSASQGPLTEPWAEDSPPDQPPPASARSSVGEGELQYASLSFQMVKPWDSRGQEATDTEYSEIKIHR
# Trypanosoma cruzi = test: Trypanosoma cruzi phosphomannomutase and mannose-1-phosphate guanylyltransferase assay; format: functional; conditions: 10 µM
# [5] = molecular target: T2, Arginase-2, mitochondrial (Homo sapiens) (UniProt P78540); test: in vitro enzyme assay to detect the production of urea directly proportional to the activity of Arginase II; format: functional; conditions: 33.3 µM; also: in the data most compounds retested in dose-response had high values
# T2 sequence (whole entry): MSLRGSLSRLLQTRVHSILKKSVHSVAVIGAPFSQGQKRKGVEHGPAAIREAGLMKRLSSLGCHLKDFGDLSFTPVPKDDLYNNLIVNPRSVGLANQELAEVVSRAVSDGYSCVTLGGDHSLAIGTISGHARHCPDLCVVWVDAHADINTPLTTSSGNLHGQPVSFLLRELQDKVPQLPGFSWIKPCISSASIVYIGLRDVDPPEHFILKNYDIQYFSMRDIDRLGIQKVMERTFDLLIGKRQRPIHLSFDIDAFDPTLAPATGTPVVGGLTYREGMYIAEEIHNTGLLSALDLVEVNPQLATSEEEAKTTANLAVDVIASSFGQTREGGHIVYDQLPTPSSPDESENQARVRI
# [6] = molecular target: T3, Proteasome subunit beta (Trypanosoma cruzi) (UniProt O96673); test: Trypanosoma cruzi proteasome chymotrypsin-like activity (TcProtChymo) assay.; also: in the data most compounds retested in dose-response had high values; format: functional; conditions: 9.37 µM
# T3 sequence (whole entry): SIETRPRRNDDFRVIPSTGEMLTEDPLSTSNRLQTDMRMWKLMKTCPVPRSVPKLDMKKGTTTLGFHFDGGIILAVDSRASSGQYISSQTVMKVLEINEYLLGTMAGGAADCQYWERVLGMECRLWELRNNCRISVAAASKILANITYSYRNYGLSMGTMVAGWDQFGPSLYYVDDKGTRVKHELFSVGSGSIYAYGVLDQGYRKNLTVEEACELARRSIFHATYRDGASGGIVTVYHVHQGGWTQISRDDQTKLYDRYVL
# Homo sapiens = species on record: Homo sapiens; test: To identify inhibition of the IFN signalling (Jak-Stat) pathway via expression of an eGFP reporter gene under the control of an IFN-stimulated response element (ISRE) containing MxA promoter.; format: functional; conditions: 30 µM
# [7] = molecular target: T4, Tyrosyl-tRNA synthetase, putative (Trypanosoma cruzi (strain CL Brener)) (UniProt Q4DSP6); test: Trypanosoma cruzi tyrosyl tRNA synthetase (TcYRS) _High Tyrosine SOP; format: functional; conditions: 30 µM; also: in the data most compounds retested in dose-response had high values
# T4 sequence (whole entry): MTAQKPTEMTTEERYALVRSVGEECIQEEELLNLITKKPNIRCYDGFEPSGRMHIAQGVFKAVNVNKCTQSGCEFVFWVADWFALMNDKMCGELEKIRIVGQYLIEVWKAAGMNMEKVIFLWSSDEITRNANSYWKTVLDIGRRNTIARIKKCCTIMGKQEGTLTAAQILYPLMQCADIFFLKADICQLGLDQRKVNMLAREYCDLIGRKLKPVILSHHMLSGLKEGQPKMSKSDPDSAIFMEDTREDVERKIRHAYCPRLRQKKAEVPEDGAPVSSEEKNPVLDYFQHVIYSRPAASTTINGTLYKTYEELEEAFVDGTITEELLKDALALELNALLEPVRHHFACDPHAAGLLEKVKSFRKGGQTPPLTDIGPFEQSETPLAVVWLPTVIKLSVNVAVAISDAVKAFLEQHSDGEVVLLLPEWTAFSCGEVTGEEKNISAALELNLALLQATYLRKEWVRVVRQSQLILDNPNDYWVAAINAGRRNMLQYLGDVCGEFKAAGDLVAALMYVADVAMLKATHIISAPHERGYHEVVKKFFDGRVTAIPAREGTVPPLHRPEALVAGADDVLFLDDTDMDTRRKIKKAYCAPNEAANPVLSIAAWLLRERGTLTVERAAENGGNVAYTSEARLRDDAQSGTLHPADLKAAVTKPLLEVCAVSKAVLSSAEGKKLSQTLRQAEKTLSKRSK
# [8] = molecular target: T4, Tyrosyl-tRNA synthetase, putative (Trypanosoma cruzi (strain CL Brener)); test: Trypanosoma cruzi tyrosyl tRNA synthetase (TcYRS) SOP; format: functional; conditions: 30 µM
# [9] = molecular target: Chromo domain-containing protein 1 (Saccharomyces cerevisiae (strain ATCC 204508 / S288c) (Baker's yeast)) (UniProt P32657); test: ScCHD-1 Enzyme Inhibition Assay; format: functional; conditions: 30 µM; also: in the data most compounds retested in dose-response had high values
# Chromo domain-containing protein 1 (Saccharomyces cerevisiae (strain ATCC 204508 / S288c) (Baker's yeast)), sequence (P32657 whole entry, the tested form may be a part): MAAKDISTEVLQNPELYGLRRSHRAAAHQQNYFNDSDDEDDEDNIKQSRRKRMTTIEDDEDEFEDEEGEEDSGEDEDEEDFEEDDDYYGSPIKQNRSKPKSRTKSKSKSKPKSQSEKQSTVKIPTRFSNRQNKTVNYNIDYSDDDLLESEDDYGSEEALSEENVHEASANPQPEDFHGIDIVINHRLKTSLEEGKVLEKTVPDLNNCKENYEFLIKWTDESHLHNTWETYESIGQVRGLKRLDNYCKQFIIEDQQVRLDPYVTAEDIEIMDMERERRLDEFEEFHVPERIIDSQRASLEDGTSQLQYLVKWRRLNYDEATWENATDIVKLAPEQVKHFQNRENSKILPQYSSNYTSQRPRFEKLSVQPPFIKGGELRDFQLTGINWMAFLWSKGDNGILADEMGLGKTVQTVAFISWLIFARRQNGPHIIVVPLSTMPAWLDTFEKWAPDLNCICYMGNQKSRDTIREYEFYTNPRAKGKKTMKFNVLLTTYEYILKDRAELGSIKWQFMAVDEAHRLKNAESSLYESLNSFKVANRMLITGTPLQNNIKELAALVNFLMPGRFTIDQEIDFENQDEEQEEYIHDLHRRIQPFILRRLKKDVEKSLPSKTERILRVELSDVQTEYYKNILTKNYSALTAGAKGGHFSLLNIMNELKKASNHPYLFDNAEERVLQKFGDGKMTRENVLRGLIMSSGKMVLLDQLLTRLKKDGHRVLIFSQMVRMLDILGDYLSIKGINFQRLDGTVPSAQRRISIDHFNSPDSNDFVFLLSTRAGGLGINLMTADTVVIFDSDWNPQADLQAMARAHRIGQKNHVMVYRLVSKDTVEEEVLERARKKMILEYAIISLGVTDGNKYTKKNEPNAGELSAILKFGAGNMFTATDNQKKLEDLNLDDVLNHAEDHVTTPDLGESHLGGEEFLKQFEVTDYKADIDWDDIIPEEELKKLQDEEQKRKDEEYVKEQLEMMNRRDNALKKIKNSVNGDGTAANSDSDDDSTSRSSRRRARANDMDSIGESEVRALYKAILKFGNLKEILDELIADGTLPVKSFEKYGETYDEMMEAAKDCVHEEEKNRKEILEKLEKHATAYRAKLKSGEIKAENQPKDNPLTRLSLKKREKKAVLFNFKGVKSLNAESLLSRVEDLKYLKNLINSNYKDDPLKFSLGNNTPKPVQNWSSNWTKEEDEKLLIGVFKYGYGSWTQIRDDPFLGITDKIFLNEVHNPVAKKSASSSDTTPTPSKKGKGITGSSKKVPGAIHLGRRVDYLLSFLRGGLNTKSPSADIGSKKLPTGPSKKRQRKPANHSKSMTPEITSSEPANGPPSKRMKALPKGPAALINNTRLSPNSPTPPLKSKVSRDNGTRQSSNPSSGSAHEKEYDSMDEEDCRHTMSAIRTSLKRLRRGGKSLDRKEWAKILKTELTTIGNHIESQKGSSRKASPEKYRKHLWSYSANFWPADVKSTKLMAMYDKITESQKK
# Protein translocase subunit SecA (Escherichia coli (strain K12)), sequence (P10408 whole entry): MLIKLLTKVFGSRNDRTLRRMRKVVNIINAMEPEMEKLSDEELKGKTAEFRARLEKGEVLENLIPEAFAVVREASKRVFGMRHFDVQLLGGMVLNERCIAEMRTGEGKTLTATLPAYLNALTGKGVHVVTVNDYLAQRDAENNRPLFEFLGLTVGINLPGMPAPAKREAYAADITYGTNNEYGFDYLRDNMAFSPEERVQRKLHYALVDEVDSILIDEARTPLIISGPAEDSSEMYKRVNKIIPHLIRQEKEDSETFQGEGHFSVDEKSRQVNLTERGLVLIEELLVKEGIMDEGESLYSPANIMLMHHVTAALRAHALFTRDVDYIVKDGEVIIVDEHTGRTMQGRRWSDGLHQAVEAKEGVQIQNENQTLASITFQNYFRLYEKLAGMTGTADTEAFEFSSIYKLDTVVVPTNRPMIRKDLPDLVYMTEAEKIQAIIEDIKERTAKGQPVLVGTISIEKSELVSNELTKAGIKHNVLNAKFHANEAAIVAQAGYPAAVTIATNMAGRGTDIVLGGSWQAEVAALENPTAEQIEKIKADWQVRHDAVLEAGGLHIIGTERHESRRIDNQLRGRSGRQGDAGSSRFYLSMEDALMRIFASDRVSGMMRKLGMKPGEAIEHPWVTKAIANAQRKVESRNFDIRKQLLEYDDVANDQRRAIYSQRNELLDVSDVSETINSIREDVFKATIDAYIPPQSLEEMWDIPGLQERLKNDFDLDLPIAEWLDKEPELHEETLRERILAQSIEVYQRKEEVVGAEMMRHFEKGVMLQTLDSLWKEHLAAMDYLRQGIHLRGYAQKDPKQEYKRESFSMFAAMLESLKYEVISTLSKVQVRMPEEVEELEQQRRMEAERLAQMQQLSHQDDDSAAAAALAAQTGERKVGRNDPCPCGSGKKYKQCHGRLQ
SMILES,Percent Effect [1],Percent Effect [2],Percent Effect [3],Percent Effect [4],Percent Effect (Trypanosoma cruzi),Percent Effect [5],Percent Effect [6],Percent Effect (Homo sapiens),Percent Effect [7],Percent Effect [8],Percent Effect [9]
COCCOc1ccc(NC(=O)N2CCCC2c2ccncc2)cn1 (configuration not stated),-2.75%,0%,2.9%,5.29%,2.64%,-1.47%,12.8%,11.5%,1.91%,0%,-22.2%
Cc1nc(C)n(CC2CCCN(Cc3nc(C)c(C)o3)C2)n1 (configuration not stated),-2.17%,21.6%,-13.9%,-7.46%,2.92%,-12.8%,17.7%,7.96%,1.48%,23.5%,-11%
Cc1nc(C)c(C(=O)NCCNC(=O)Cc2cccc(F)c2)s1,-3.25%,16.2%,-2.81%,1.34%,0.464%,0.924%,17.8%,17.9%,9.9%,18.3%,-4.49%
Cc1ccc(C(=O)NCC2(O)CCOCC2)cc1Br,-4.53%,5.41%,0.131%,12.8%,-0.772%,-2.38%,7.07%,19%,4.76%,7.32%,-2.67%
O=C(COc1ccc2c(c1)CCC2)N1CCOCC1c1ncon1 (configuration not stated),-2.91%,2.7%,-3.96%,-4.39%,-4.62%,1.2%,-1.62%,13.6%,4.43%,6.17%,-2.72%
CN1N=C(C(=O)N2CCCC(CCc3c(F)cccc3F)C2)CCC1=O (configuration not stated),-4.37%,2.7%,0.625%,7.41%,1.74%,0%,1.21%,4.11%,3.7%,7.32%,-1.23%
CN(CCCc1cnn(C)c1)C(=O)C1COc2ccccc2C1 (configuration not stated),0.742%,8.22%,1.84%,-1.88%,-1.37%,2.27%,20.6%,9.33%,2.15%,17.5%,-14.2%
Cc1cc(C)n(C2CCCN(C(=O)c3ccc(NC4CC4)nc3)C2)n1 (configuration not stated),-6.18%,7.79%,5.88%,2.52%,-4.6%,1.05%,7.52%,16.1%,4.76%,9.41%,-13.5%
COc1ccc(CNC(C)c2cccc(Cl)c2)c(OC)c1OC (configuration not stated),-1.96%,10.7%,-5.69%,5.99%,6.52%,4.69%,5.58%,16.5%,0.546%,6.17%,-1.65%
COCC1CCCN(C(=O)c2cc(Cn3ccc4ccccc43)[nH]n2)C1 (configuration not stated),-5.5%,-7.79%,0.36%,11.2%,8.75%,-81.4%,-0.666%,-41.3%,14%,18.5%,127%
CN(C)CCOCC1CN(CC2CCOCC2)Cc2nnn(C)c21 (configuration not stated),-5.87%,10.8%,1.42%,-2.51%,-5.96%,1.24%,8.67%,17%,5.38%,11.1%,-4.9%
CC(C)c1ccsc1C(=O)N1CCCN(Cc2cscn2)CC1,-1.52%,2.6%,-0.162%,-7.44%,0.686%,-2.32%,19.8%,21.5%,18.1%,32.9%,-19.8%
Cn1cc(C2CCCN2C(=O)Cc2n[nH]c3ccccc23)cn1 (configuration not stated),-3.26%,22.8%,4.87%,-9.88%,6.33%,0.76%,13%,7.84%,6.4%,21.5%,-11.7%
Cn1ncc2c(=O)[nH]c(CN(Cc3cccc(F)c3)C3CC3)nc21,-4.78%,15.6%,1.73%,-0.0963%,8.05%,3.92%,16.1%,-5.95%,8.74%,24.4%,-7.35%
CNC(=O)CCCNCc1c(C(C)C)nn(C)c1N(C)C,-1.38%,0%,-11.4%,-8.3%,-2.15%,2.52%,0.761%,-13.6%,-2.46%,-1.24%,5.41%
COc1ccc(C(=O)N2Cc3c(Cn4ccnc4)nn(C)c3C2)cc1,-2.78%,8%,5.76%,-5.42%,3.15%,-1.63%,12.1%,7.14%,5.32%,11.5%,-3.95%
CNC(=O)N1C[C@H]2CC[C@@]3(N=C(c4ccccc4)NC3=O)[C@H]2C1,-5.03%,2.6%,0.951%,7.17%,9.73%,-67.6%,9.48%,12.9%,2.15%,11.1%,-1.88%
COCCN1CCCC(O)(CN2CCN(c3ncccc3C)CC2)C1=O (configuration not stated),5.28%,-27%,-3.41%,7.83%,-5.21%,0.476%,15.3%,9.99%,8.99%,12.2%,-5.83%
N#Cc1ccccc1C(=O)N1CCC2(CC(=O)NC2=O)C1 (configuration not stated),0.342%,10.8%,0.526%,4.48%,-5.21%,-2.38%,14%,14.1%,4.76%,4.88%,-3.81%
CCc1nnsc1C(=O)N1CCOC(c2nc(C)n[nH]2)C1 (configuration not stated),-5.12%,8.86%,-2.61%,-4.1%,0.718%,-0.215%,8.23%,-0.829%,5.21%,17.7%,-30.2%
CC(C)(C)c1n[nH]cc1CN1CCc2nc3ccsc3c(=O)n2CC1,-2.34%,25.7%,7.24%,-3.97%,2.96%,-7.19%,18.7%,43.3%,-1.07%,3.9%,-5.96%
COc1ccc2c(c1)CCN(CCC(=O)NC1CCCCC1)CC2,-1.36%,2.7%,-5.04%,1.78%,5.41%,-1.43%,15.3%,14.6%,6.88%,12.2%,-1.4%
